Hits are enriched below; roughly 7.9% of the tested compounds scored in any of these assays.
Marburg entry inh: qHTS for inhibitors of binding or entry into cells for Marburg Virus; Marburg virus pseudotyped entry inhibition, cell reporter; Potency, µM (top dose mostly 37.8 µM), inactives show at the top dose activity change, negative = inhibition, most hits filed as inhibitors; actives 1.8% (n = 300,000); AID 540276, 2011; calls by dose curve; tested in HEK293 cells; further: potency means the concentration at half of the fitted maximal effect
FMDV inh: High Throughput Screening for Foot and Mouth Disease Virus Antivirals. actives 1.2% (n = 410,000). AID 1159524, 2015. Potency, µM (series often up to 57.9 µM), for inactives: at the top dose activity change, negative = inhibition, usual class: inhibitors. FMDV antiviral cell-based qHTS; calls by dose curve; tested in HEK293T cells; further: read-out not given here; potency means the concentration at half of the fitted maximal effect; nearly all actives have a fitted effect of over 45% in size
HCMV antiviral: qHTS Assay for inhibitors of the human cytomegalovirus (HCMV) | HFF cells, HCMV-luciferase reporter, 72 h; active compounds read low | activity change, negative = inhibition, % at 57.5 µM | actives 4.5% (n = 410,000); in the data active means activity change below about -60%; inconclusive means no clear call, values can overlap the other calls; inactive means above about -39%
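Cell-based, HFFs, 1000 cells/well, 16 h 37C; cpds in DMSO + HCMV-luc, MOI 1 PFU/cell; 72 h 37C; OneGlo luminescence after 5 min RT; norm. to buffer vs Salinomycin 10uM.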
Lassa entry inh: qHTS for Inhibitors of binding or entry into cells for Lassa Virus. Lassa virus pseudotype entry inhibition, cell reporter. Potency, µM (top dose mostly 37.9 µM), inactives show top-dose activity change, negative = inhibition, usual class: inhibitors. actives 1.2% (n = 300,000); calls by dose curve; tested in HEK293 cells; further: potency means the concentration at half of the fitted maximal effect; nearly all actives have a fitted effect of over 50% in size
HCV inhibitor: qHTS Assay for Inhibitors of Hepatitis C Virus (HCV); Potency, µM (doses to about 41.8 µM), for the others: top-dose activity change, negative = inhibition, most hits filed as inhibitors; actives 3.4% (n = 340,000); Huh7.5.1 HCVcc-Cre infection, luciferase reporter, 44 h; AID 651820, 2012; active means well fitted inhibition curve with a large enough effect; inconclusive means small, poorly fitted or top-dose-only effect, or another doubt; inactive means no such curve, though single readings can be large or run the other way; further: potency means the concentration at half of the fitted maximal effect
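Seed cells (1,000/well) for 4 h; treat with compound and infect with HCVcc-Cre, moi about 0.5. Incubate 44 h, then detect luciferase activity.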
Active calls of the source: *; ? = inconclusive; · = not tested or not shown; [ ] = dose if it differs, or a comment. On the % scale 0 is the no-effect control and ±100 the full control effect.

SMILES | Marburg entry inh | FMDV inh | HCMV antiviral | Lassa entry inh | HCV inhibitor
Cc1nn(-c2ccccc2)c(N)c1N=Nc1ccccc1 | ? | -10% | 46 | ? | ?
Cc1ccc(NC(=O)C(=O)c2c(-c3ccccc3)cc3ccccn23)cc1S(=O)(=O)N1CCOCC1 | ? | -16% | -76* | -1% | ?
CN1C2CCC1/C(=C\c1ccc(F)cc1)C(=O)/C2=C/c1ccc(F)cc1 | ? | -5% | -103* | -27% | ?
Cc1cc(NC(=O)Nc2ccc3c(ccn3C)c2)sn1 | ? | 45% | -5 | ? | 0.56µM*
Cc1nc2c(-c3ccccc3)c(C)nn2c(C)c1CCC(=O)Nc1ccccc1F | -20%[46.1 µM] | ? | 19 | ? | ·
CN1C(=O)c2ccccc2Sc2ccc(NC(=O)N3CCN(c4ccc(F)cc4)CC3)cc21 | ? | -7% | -97* | -19%[46.1 µM] | ·
COc1cccc(C(=O)NC2CC3CCCC(C2)N3CC(=O)Nc2ccccc2C(F)(F)F)c1 (stereo unspecified) | 11µM* | -22% | ? | ? | 6.3µM*
O=C(Nc1ccc(N2CCOCC2)c(Cl)c1)c1cc(F)c(F)cc1Cl | 26% | -15% | -40 | 5% | ?
O=C(CN1CCOCC1)Nc1ccc(S(=O)(=O)N2CCCCCC2)cc1 | 10% | 7% | -82* | -2% | 8%
Cc1ccc(NC(=O)CSc2nc(N)cc(N)n2)cc1S(=O)(=O)N1CCOCC1 | -32% | 20% | 0 | ? | 4%
Cc1c(C(=O)c2ccc3ccccc3c2)c2cccc3c2n1[C@H](CN1CCOCC1)CO3 | · | -15% | · | · | ·
CCN(CC)CCCN(C(C)=O)c1nc(-c2cc(OC)ccc2OC)cs1 | ? | 33% | ? | 17% | 6.3µM*
CCOC(=O)C1CCN(c2cc3c(cc2NC(=O)c2ccccc2OCC)n(C)c(=O)n3C)CC1 | · | ? | 8 | · | ?
CCCCn1c(O)c(C(C)=NCc2cc(OC)cc(OC)c2)c(=O)[nH]c1=O | -21% | -7% | -10 | -1% | ?
CSc1ccc(NC(=O)NCCCN2CCC(Cc3ccccc3)CC2)cc1 | 2% | -28% | -63* | · | 10µM*
COC(=O)c1c(NC(=O)c2c(OC)cccc2OC)sc2c1C(C(=O)OC)CC2 (stereo unspecified) | · | -9% | -65* | · | ?
C=CC[C@H](CC(=O)NCCO)C(=O)N[C@H](C)COC(=O)[C@@H](CC=C)Cc1ccc(F)cc1 | · | -27% | -12 | · | -5%
CCc1ccc(-n2nc(CO)c(C(=O)NCc3cccs3)n2)cc1 | ? | 20% | 21 | ? | ·
CCOc1ccc(S(=O)(=O)N(CC(=O)NCCc2ccc(OC)cc2)c2ccccc2)cc1 | 2%[46.1 µM] | -2% | 7 | -18%[46.1 µM] | ·
Nc1nc(-c2ccc3ccccc3c2)cs1 | ? | 45% | 4 | 19% | -7%
COc1ccc(CN(C)CCCn2cnc3c(SC)ncnc32)cc1OC | · | -6% | -4 | · | ·
CCO[C@H]1[C@H](NC(=O)c2cccnc2)c2ccccc2C12CCN(C(=O)c1ccoc1)CC2 | · | -6% | · | · | ·
CCCC(=O)Nc1cc(C)c(O)c(-c2nc3ncccc3o2)c1 | -24%[46.1 µM] | -3% | -7 | -10%[46.1 µM] | ·
CCCCN(CC)C(=O)c1cc2cc3ccc(OC)cc3nc2o1 | ? | 7% | 17 | -14% | ?
COc1cc(O)c(C(C)=O)c(OC)c1 | · | -25% | ? | · | 10%
Cc1ccc(N(CC(=O)Nc2cc(C)cc(C)c2)S(=O)(=O)c2c(C)noc2C)cc1 | · | ? | -85* | · | ?
COc1ccc(/C=C/C(=O)Nc2ccc(C(C)=O)cc2)cc1S(=O)(=O)N1CCOCC1 | · | -14% | 6 | · | ·
COC(=O)c1c(-c2cccc(C)c2)csc1NC(=O)C1CCCO1 (stereo unspecified) | ? | -15% | ? | -2% | -17%

Source: PubChem
